Pf growth 48h – P. falciparum growth inhibition at 48 hours (one generation) | Potency, µM (highest dose often 28.7 µM), for inactives: at the highest dose activity change, negative = inhibition, most hits filed as inhibitors | P. falciparum luciferase growth in erythrocytes, 48 h | AID 504832 | 310,000 tested, 5.9% active; note: potency is the fitted concentration of half-maximal effect; % is set by controls: 0 for no effect and ±100 for the full control effect
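In quantitative HTS format, infected erythrocytes bearing luciferase-reporter parasites were treated for a single generation at 37 C. Luminescence after adding detection reagent served as the growth measure.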
Sm TGR inh – inhibitors of Schistosoma mansoni thioredoxin glutathione reductase; 360,000 tested, 3% active; Potency, µM (highest dose often 114 µM), inactives show top-dose activity change, negative = inhibition, most hits filed as inhibitors; Q962Y6; purified TGR, DTNB reduction, TNB absorbance 405 nm; AID 485364; note: potency is the fitted concentration of half-maximal effect; % is set by controls: 0 for no effect and ±100 for the full control effect; nearly all actives have a fitted effect of over 60% in size
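First, TGR (20 nM dispensed) and NADPH were mixed with compound. Second, a 15 min room-temperature incubation followed. Third, further NADPH and then DTNB were added to start the reaction. Finally, TNB absorbance was monitored kinetically.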
HCMV inh – blocks human cytomegalovirus replication | activity change, negative = inhibition, % at 57.5 µM | 410,000 tested, 4.5% active | HFF cells, HCMV-luciferase reporter, 72 h; hits give low values | AID 1259415; in the data active = activity change below about -60%; inconclusive = no clear call, values can overlap the other calls; inactive = above about -39%; note: % is set by controls: 0 for no effect and ±100 for the full control effect
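Screen run at 2 compound doses on HFFs infected with reporter HCMV, MOI 1 PFU/cell. Luciferase activity from cell lysates at 72 h post infection gave inhibition relative to buffer-only and Salinomycin wells.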
SARS PLP yeast – SARS-CoV PLP inhibition in yeast; S. cerevisiae expressing SARS-CoV PLpro, growth rescue; Potency, µM (series often up to 32.9 µM), for inactives: at the highest dose activity, positive = growth rescue, hits mostly activators; 330,000 tested, 0.19% active; AID 485353; calls by dose curve; note: potency is the fitted concentration of half-maximal effect; 0% is about no effect; nearly all actives have a fitted effect of over 55% in size
HCV inhibitor – blocks hepatitis C virus; Potency, µM (series often up to 41.8 µM), for the others: top-dose activity change, negative = inhibition, usual class: inhibitors; AID 651820; Huh7.5.1 HCVcc-Cre infection, luciferase reporter, 44 h; 340,000 tested, 3.4% active; note: potency is the fitted concentration of half-maximal effect; % is set by controls: 0 for no effect and ±100 for the full control effect
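HCVcc-Cre virus at an moi near 0.5 was added right after compound to cells cultured 4 h from seeding (1,000 cells/well). Luciferase activity was determined 44 h later, 15 min after substrate addition at RT.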
Pf growth 96h – P. falciparum growth inhibition at 96 hour, primary screen for plastid delayed-death inhibitors; P. falciparum luciferase reporter growth, 96 h; Potency, µM (titrated, usually from 28.7 µM), without a hit: at the highest dose activity change, negative = inhibition, actives largely listed as inhibitors; 320,000 tested, 6.9% active; note: potency is the fitted concentration of half-maximal effect; % is set by controls: 0 for no effect and ±100 for the full control effect
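P. falciparum expressing integrated firefly luciferase grown in erythrocytes (2% hematocrit, 0.05% parasitemia final) with compounds for 96 hours at 37 C, 5% CO2. Growth inhibition read as loss of luminescence after adding luciferase detection reagent.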
* marks the source's active call; other numbers are inactive results; ? = inconclusive; . = no result shown. Rows were chosen to be rich in hits. Some 15% of all compounds tested hit in one or more screens of this group. Unless noted, calls come from the whole dose curve; as a rule, active = well fitted curve in the direction sought with a large enough effect; inconclusive = small, poorly fitted or top-dose-only effect, or another doubt; inactive = no such curve, though single readings can be large; an effect the other way counts as inactive or inconclusive.

SMILES | Pf growth 48h | Sm TGR inh | HCMV inh | SARS PLP yeast | HCV inhibitor | Pf growth 96h
Cc1ccc(-n2ncc3c(N4CCC(C)CC4)ncnc32)cc1C | . | 0% | -25 | . | . | .
COc1cc(OC)c(OC)cc1CNCc1ccc2c(c1)OCO2 | 17% | 45µM* | -12 | -1% | 1% | 10%
CCOC(=O)c1c(C)[nH]c(C(=O)OCC(=O)NCc2ccco2)c1C | . | . | -33 | . | . | .
O=C(CCc1ccccc1)NNC(=O)c1ccccc1F | 27% | 0% | 41 | 1% | 8% | -1%
COc1ccc([N+](=O)[O-])cc1NC(=O)C(C)Sc1nc(-c2ccccc2)cs1 (stereo not given) | ? | 21% | 20 | -17% | 13µM* | ?
Clc1ccccc1CSc1nc(NCCc2ccccc2)c2ccccc2n1 | . | 12% | 64 | . | . | .
CCCCOc1ccc(S(=O)(=O)Nc2ccc(NC(C)=O)cc2)cc1 | 18% | 6% | ? | 29% | 8.9µM* | ?
CCc1c(O)nc(SCC(=O)N(CC)CC)[nH]c1=O | ? | . | 20 | 0% | 10% | 13µM*
Cc1ccc(N2CC(NC(=O)c3ccc(S(=O)(=O)N4CCCC4)cc3)CC2=O)cc1 (stereo not given) | . | 5% | -8 | . | . | .
COc1cc2sc3cc(NCc4ccc5c(c4)OCO5)ccc3c(=O)c2cc1OC | . | . | 22 | -2% | ? | .
COC(=O)c1[nH]c2ccccc2c1NC(=O)CN1CCN(c2cccc(Cl)c2)CC1 | 3.3µM* | -2% | ? | 1% | ? | 4%
Cc1ccsc1C(=O)C1CCCN(Cc2cnn(C)c2)C1 (stereo not given) | -1% | 1% | 23 | 1% | 8% | ?
CCOC(=O)C1=C(c2ccccc2)NC(N)=NC1c1ccc(OCc2ccc(C(=O)OC)cc2)cc1 (stereo not given) | 4.7µM* | -2% | ? | 0% | ? | 7.4µM*
Cc1cccc(OCC(=O)Nc2c3c(nn2C(C)(C)C)CS(=O)(=O)C3)c1 | 40% | 6% | 51 | -2% | -1% | 18%
COc1cc(OC)cc(-c2cc3nc(C)c(CCC(=O)NCc4ccccc4)c(C)n3n2)c1 | ? | -12% | -69* | -9% | ? | ?
